Bioassay records from PubChem BioAssay.
TROY NFkB inh = TROY signaling inhibition. 360,000 compounds, 0.98% hits. inhibition, % at 10 µM. AID 1347056. Q293 LMP1-TROYcd NF-kB luciferase reporter, 4 h;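 active = compounds whose plate-normalised and pattern-corrected inhibition of the luciferase reporter signal at the single screening dose is 50% or more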
aDG glyco up = increases alpha dystroglycan glycosylation | Pro5-aDG cells, alpha-DG glycosylation AlphaScreen (IIH6); 0% Pro5, 100% B10-LARGE cell signal | activation, % at 10 µM | 360,000 compounds, 0.22% hits | AID 624168;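 active = activation of at least 8% versus controls, or a plate z-score of at least 8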;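 note: Pro5 are CHO cells carrying HIG-tagged alpha-DG that lacks glycosylation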
LGR2 antag = Drosophila LGR2 receptor signaling inhibition. HEK293 LGR2, CRE-luciferase, bursicon-stimulated, 4 h. inhibition, % at 9.99 µM. 380,000 compounds, 0.35% hits. AID 720647;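 active = drop in luminescence signal, shown as inhibition above about 50% in the replicate tests, limit read from the data, passing the limit was not always enough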;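 note: agonist challenge used bursicon conditioned medium at about half maximal strength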
HSP90 inh = inhibitors of HSP90 luciferase refolding in rabbit reticulocyte lysate; AID 1789; luciferase refolding luminescence, 3 h; 290,000 compounds, 0.91% hits; inhibition, % at 5.6 µM;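 active = inhibition above the screen-wide mean plus 3 SD, computed separately per campaign, cut at about 16% in these data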;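 note: inhibitors lower the luminescence because luciferase stays unfolded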
EBV LMP1 NFkB = inhibitors of Epstein-Barr LMP1-induced NF-kappaB reporter; LMP1-induced NF-kappaB luciferase reporter cells, luminescence; inhibition, % at 12.5 µM; 350,000 compounds, 0.69% hits; in the data active = inhibition above about 41%
TWEAK Fn14 block = TWEAK-Fn14 signaling inhibition; AID 1159606; 360,000 compounds, 2% hits; TWEAK-stimulated Fn14 reporter cells, luciferase luminescence, 8 h; inhibition, % at 10 µM; in the data active = inhibition above about 50%
Large screens that a line does not name were inactive. A selection: hits, their analogues and other compounds. The true share with any hit is near 2.6%.

CN1C[C@@H]2[C@H](c3ccccc31)[C@@H](CO)N2C(=O)Nc1ccccc1Cl	none (no result: TROY NFkB inh, aDG glyco up, HSP90 inh, EBV LMP1 NFkB, TWEAK Fn14 block)
Cc1ccc(NCC(=O)N/N=C\c2ccc[nH]2)cc1	TROY NFkB inh 69, TWEAK Fn14 block 89 (no result: EBV LMP1 NFkB)
Cc1cc(Nc2ccccc2)c2c([N+](=O)[O-])cc(C)c(C)c2n1	EBV LMP1 NFkB 42 (no result: LGR2 antag)
COc1ccc(-n2c(C)c([N+](=O)[O-])c3ccc(O)c(CN4CCCCC4)c32)cc1	none (no result: LGR2 antag)
COc1ccc(NC(=O)CN(C)CC(=O)Nc2cccc(F)c2)cc1S(=O)(=O)N1CCCCC1	none (no result: HSP90 inh)
COc1ccc(C(c2c(NC(=O)c3ccco3)sc(C)c2C)N2CCOCC2)cc1 (configuration not stated)	TROY NFkB inh 52, TWEAK Fn14 block 83 (no result: HSP90 inh)
C[C@H](NC(=O)C[C@H]1C[C@H]2c3cc(NC(=O)Nc4ccc(C(F)(F)F)cc4)ccc3O[C@H]2[C@H](CO)O1)c1ccccc1	none (no result: TROY NFkB inh, aDG glyco up, HSP90 inh, EBV LMP1 NFkB, TWEAK Fn14 block)
Cc1cccc(N2CCN(C(=O)C3CCN(S(=O)(=O)c4cccc5cccnc45)CC3)CC2C)c1 (configuration not stated)	none (no result: HSP90 inh)
Cc1ccc(-c2nc(N)sc2C)cc1	TROY NFkB inh 88
On1ccccc1=S	TROY NFkB inh 68.6, TWEAK Fn14 block 105.7 (no result: HSP90 inh)
CCCc1nnc(NC(=O)CNc2ccc(F)cc2)s1	TWEAK Fn14 block 81 (no result: TROY NFkB inh, LGR2 antag)
COc1ccc(CCNC2=C(Cl)C(=O)N(CCc3ccc(OC)c(OC)c3)C2=O)cc1OC	TWEAK Fn14 block 51 (no result: LGR2 antag)
CCC(=O)c1ccc(OCC(=O)OCC(=O)c2cc(C)n(CC3CCCO3)c2C)cc1 (configuration not stated)	none (no result: HSP90 inh)
COc1ccc(-c2csc3ncnc(NCCCO)c23)cc1	EBV LMP1 NFkB 52, TWEAK Fn14 block 65
CC(=O)/C=C/c1ccccc1O	EBV LMP1 NFkB 52
Clc1ccccc1N1CCN(c2ncnc3nc[nH]c23)CC1	HSP90 inh 58.2
CN1CCc2c(sc(NC(=O)c3ccc4ccccc4c3)c2C(N)=O)C1	aDG glyco up 18.7 (no result: LGR2 antag)
O=C1c2cccc(NCCNCCO)c2C(=O)c2cccc(NCCNCCO)c21	LGR2 antag 91.8 (no result: HSP90 inh)
O=C(Nc1nc2c(F)cc(F)cc2s1)C1CCN(C(=O)c2ccc(F)cc2)CC1	none (no result: HSP90 inh)
O=C(NCc1ccco1)C1CC(=O)N(c2ccc(Cl)cc2)C1 (configuration not stated)	none
O=C(C1CC1)N1CC(=O)N2[C@H](C1)[C@H](c1ccc(C#CC3CCCC3)cc1)[C@@H]2CO	none (no result: TROY NFkB inh, aDG glyco up, HSP90 inh, EBV LMP1 NFkB, TWEAK Fn14 block)
Nc1ccc(C(=O)c2cccs2)cn1	none
C[C@@H]1CN([C@@H](C)CO)C(=O)c2cc(NS(=O)(=O)c3ccc(Cl)cc3)ccc2O[C@@H]1CN(C)S(C)(=O)=O	none (no result: TROY NFkB inh, aDG glyco up, HSP90 inh, EBV LMP1 NFkB, TWEAK Fn14 block)
COc1ccc2sc(-c3ccc(S(C)(=O)=O)cc3)c(C#CCO)c2c1	LGR2 antag 57, TWEAK Fn14 block 77 (no result: HSP90 inh)
COc1cc(/C=C(/C#N)c2ccccc2)ccc1Oc1ccc([N+](=O)[O-])cn1	none (no result: LGR2 antag)
COc1ccc(CCn2c(C3CCCCC3)nc3c(c(=O)c4ccccc4n3C)c2=O)cc1	TROY NFkB inh 65 (no result: EBV LMP1 NFkB)
C[C@@H]1CN([C@@H](C)CO)C(=O)c2cc(NC(=O)CCC(F)(F)F)ccc2O[C@@H](C)CCCCO[C@H]1CN(C)S(=O)(=O)c1cn(C)cn1	none (no result: TROY NFkB inh, aDG glyco up, HSP90 inh, EBV LMP1 NFkB, TWEAK Fn14 block)
COc1ccc(C2CC3(O)CC(C#N)(C(=O)N3)C2(C#N)C#N)cc1 (configuration not stated)	TROY NFkB inh 82, TWEAK Fn14 block 91
COc1cc(-c2ccc3sc(-c4ccsc4)c(C#CCO)c3c2)cc(OC)c1OC	TWEAK Fn14 block 60 (no result: HSP90 inh)
CCCNC(=O)N1CC2(CCN(Cc3ccncc3)CC2)c2c(n(C)c3cc(OC)ccc23)[C@H]1CO	none (no result: TROY NFkB inh, aDG glyco up, HSP90 inh, EBV LMP1 NFkB, TWEAK Fn14 block)
Cc1cc(C(=O)COC(=O)C2CCN(C(=O)c3ccc(Cl)cc3)CC2)c(C)n1CC1CCCO1 (configuration not stated)	TWEAK Fn14 block 68
O=C(N/N=C1/C(=O)c2cccc3cccc1c23)c1ccc(Cl)cc1	TWEAK Fn14 block 106 (no result: LGR2 antag)
O=C(C[C@H]1CC[C@H](NC(=O)Nc2cc(F)ccc2F)[C@H](CO)O1)NCCCN1CCOCC1	none (no result: TROY NFkB inh, aDG glyco up, HSP90 inh, EBV LMP1 NFkB, TWEAK Fn14 block)
CC(C)CC(=NNC(=O)c1ccncc1)c1cc(Cl)ccc1O	EBV LMP1 NFkB 73 (no result: HSP90 inh)
C[C@@H]1CN([C@H](C)CO)C(=O)Cc2cc(NS(=O)(=O)c3ccccc3)ccc2O[C@@H]1CN(C)S(C)(=O)=O	none (no result: TROY NFkB inh, aDG glyco up, HSP90 inh, EBV LMP1 NFkB, TWEAK Fn14 block)
Cc1cccc(S(=O)(=O)N2CCCCN3[C@H](CO)[C@H](c4ccc(-c5ccncc5)cc4)[C@@H]3C2)c1	none (no result: TROY NFkB inh, aDG glyco up, HSP90 inh, EBV LMP1 NFkB, TWEAK Fn14 block)
CCC(=O)NC(c1ccc(Cl)cc1Cl)c1ccc2cccnc2c1O (configuration not stated)	EBV LMP1 NFkB 49
CCCc1nnc(NC(=O)C(=O)NCCN(C)C)s1	none
Cc1ccc(C(=O)Nc2cccc(C(F)(F)F)c2)cc1NC(=O)c1ccno1	EBV LMP1 NFkB 46 (no result: HSP90 inh)
